# From PubChem BioAssay
# Values joined by “and” are separate entries in the source; they are usually repeats but may differ in a detail not shown here. Identical values can stand only once. Results filed as inconclusive are left out. More than one record can exist for a structure, and the calls need not agree. Active and inactive are the calls of the source. Unless noted, the rule behind the calls is not given here.
# Assays:
# [1] = GFP-Q80 aggregate reduction, neuronal-like cells, cell-based, NGF-treated PC12, GFPQ80 (AID 1614); conditions: PC12 NGF-treated GFP-polyQ80 inclusion reduction;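 note: lower means fewer inclusions and 0 means no inclusions at all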
# [2] = compounds altering circadian rhythm period length – cell-based, LOPAC library, luminescence reporter (AID 2774); conditions: circadian reporter cells, at 7 µM, actives lie on both sides;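 note: values are relative to mean of DMSO wells on each plate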
# [3] = test system: Hepatitis C virus NS3 helicase; experiment: blockers of NS3h binding to ssDNA – biochemical, fluorescence polarization, LOPAC1280 library, primary screen (AID 687035; in the data active = inhibition above about 37%); conditions: Purified HCV NS3 helicase, Cy5-dT15 ssDNA binding fluorescence polarization; stronger effect = higher value; concentration not given here
# [4] = compounds altering Cy5-DNA-NS3h complex signal – biochemical, LOPAC1280, artefact control for HCV NS3 helicase inhibitor project (AID 687037); conditions: Cy5-DNA-NS3h complex fluorescence interference counterscreen
# [5] = viability loss in pontine glioma line – cell-based, SU-DIPG-XVII, MIPE5.0, CellTiter-Glo, qHTS, dose response (AID 1347060; cut-off not given, nearly all actives have AC50 up to about 26 µM;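 for AC50: cells exposed to compound for 48 hours before viability readout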); conditions: CellTiter-Glo ATP luminescence
# [6] = viability loss in pontine glioma line – cell-based, SU-DIPG-XIII, MIPE4.0, CellTiter-Glo, qHTS, dose response (AID 1347061; cut-off not given, nearly all actives have AC50 up to about 37 µM;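 note: cells exposed to compound for 48 hours before readout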); conditions: CellTiter-Glo ATP luminescence
# [7] = viability loss in pontine glioma line – cell-based, SU-DIPG-XXV, MIPE5.0, CellTiter-Glo, qHTS, dose response (AID 1347065; cut-off not given, nearly all actives have AC50 up to about 26 µM;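 note: cells exposed to compound for 48 hours before ATP readout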); conditions: CellTiter-Glo ATP luminescence
# [8] = growth inhibition of DIPG cells – cell-based, MIPE4.0 library, CellTiter-Glo luminescence, qHTS (AID 1347066; cut-off not given, nearly all actives have AC50 up to about 30 µM;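 note: cells exposed to compound for 48 hours before readout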); conditions: SU-DIPG-VI viability, CellTiter-Glo ATP luminescence
# [9] = JHH-DIPG-1 glioma cell viability, MIPE5.0 library, CellTiter-Glo luminescence, qHTS (AID 1347067; cut-off not given, nearly all actives have AC50 up to about 26 µM;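 note: cells exposed to compound for 48 hours before readout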); conditions: JHH-DIPG-1 glioma viability, CellTiter-Glo ATP luminescence
# [10] = growth inhibition of DIPG cells – cell-based, MIPE5.0 library, qHTS (AID 1347068; cut-off not given, nearly all actives have IC50 up to about 30 µM;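 for IC50: cells exposed to compound for 48 hours before viability readout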); conditions: SU-DIPG-XXV viability
# [11] = blockers of cellular phospholipid synthesis – cell-based, LOPAC library, screen 4, primary screen (AID 1347384); conditions: animal cells, phospholipid biosynthesis inhibition screen; at 10 µM
# [12] = galactose survival enhancers in mitochondrial complex I cybrids – cell-based, galactose medium, ATP luminescence, primary screen (AID 1645843;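 active = z-score of at least 1.8 in each of two replicates, scored against plate mean and spread of sample wells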;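 note: positive z means more ATP and so rescue of galactose-driven cybrid death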); conditions: complex I mutant cybrid cells, 72 h, stronger effect = higher value
# [13] = compounds altering viability of human ES cells (AID 493140); conditions: human embryonic stem cell survival screen; stronger effect = higher value;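 note: cells exposed to compounds for four days before counting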
# [14] = viability loss in pontine glioma line – cell-based, SU-DIPG-XIII, MIPE5.0, CellTiter-Glo, qHTS, dose response (AID 1347064; cut-off not given, nearly all actives have AC50 up to about 23 µM;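 for AC50: cells exposed to compound for 48 hours before the viability read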); conditions: CellTiter-Glo ATP luminescence
# [15] = viability loss in pontine glioma line – cell-based, JHH-DIPG-1, MIPE4.0, CellTiter-Glo, qHTS, dose response (AID 1347062; cut-off not given, nearly all actives have AC50 up to about 27 µM;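 for AC50: cells exposed to compound for two days before readout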); conditions: JHH-DIPG-1 viability, CellTiter-Glo ATP luminescence
# [16] = viability loss with induced miR-34 in A549 – imaging, A549 dox-inducible miR-34, nuclei and caspase counts, primary screen (AID 1347080;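 active = compounds whose cell count with miR-34 switched on is under 0.7 times the count with it off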); conditions: A549 miR-34 inducible, Hoechst nuclei count, 48 h
# [17] = growth inhibition, MDA-MB-436, cell-based, BGB or cisplatin combos, synergistic combos for chromothripsis tumors (AID 1671458); conditions: MDA-MB-436 breast carcinoma growth inhibition, drug combinations, stronger effect = higher value;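 note: cells exposed for 96 hours; 0% = vehicle DMSO and 100% = killing by high DMSO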
# [18] = BT084 cell growth, single and combined drugs, ICGC_MB145, cisplatin and BGB IC40 combos (AID 1671461; in the data active = inhibition above about 80%;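 note: cells exposed to drugs for 96 hours; 0% = vehicle DMSO and 100% = high DMSO full killing control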); conditions: BT084 medulloblastoma cells, drug combinations, stronger effect = higher value
# [19] = RCMB18 cell growth, single agent and combined, cisplatin and BGB IC40 combos (AID 1671462; in the data active = inhibition above about 80%;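 note: cells exposed to compound for four days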); conditions: RCMB18 medulloblastoma cells, stronger effect = higher value
# [20] = CRL1545 cell growth, single agent and combined, cisplatin and BGB IC20 combos (AID 1671464; in the data active = inhibition above about 80%;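 note: cells exposed to compound for 96 hours before readout; 0% = vehicle DMSO and 100% = high DMSO killing control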); conditions: CRL1545 osteosarcoma cells, stronger effect = higher value
# [21] = stronger effect = lower value, cell number ratio, induced over uninduced
# [22] = measured here: relative caspase fold change +Dox/-Dox
# [23] = measured here: total cells with miR-34 induction, stronger effect = lower value
# [24] = measured here: total cells without miR-34 induction
compound,measurement,setting,value
CC1=C(CC(=O)O)c2cc(F)ccc2/C1=C\c1ccc(S(C)=O)cc1 (configuration not stated),inclusion score,[1],2
same,period change,[2],0.265 h (inactive)
same,inhibition,[3],1% (inactive)
same,fluorescence ratio (interference),[4],1 (inactive)
same,outcome,[5],inactive
same,AC50,[6],20900 nM (active)
same,outcome,[7],inactive
same,outcome,[8],inactive
same,outcome,[9],inactive
same,outcome,[10],inactive
same,outcome,[11],inactive
same,z-score,[12],-0.94 (inactive) and -0.735 (inactive) and -0.12 (inactive)
NC12CC3CC(CC(C3)C1)C2,inclusion score,[1],2
same,period change,[2],-0.05 h (inactive)
same,survival,[13],4.42 (inactive)
same,inhibition,[3],-1% (inactive)
same,fluorescence ratio (interference),[4],0.9 (inactive)
same,outcome,[5],inactive
same,outcome,[14],inactive
same,outcome,[8],inactive
same,outcome,[9],inactive
same,outcome,[10],inactive
same,outcome,[11],inactive
same,z-score,[12],0.28 (inactive) and 0.225 (inactive) and 0.335 (inactive)
N=C(N)c1ccc(OCCCCCOc2ccc(C(=N)N)cc2)cc1,survival,[13],0.583 (inactive)
same,outcome,[15],inactive
same,AC50,[7],11800 nM (active)
same,outcome,[8],inactive
same,fold change,[16]; [21],0.873 (inactive) and 0.95 (inactive) and 1.08 (inactive)
same,fold change,[16]; [22],1.42 and 0.678 and 1.37
same,cell count,[16]; [23],4130 and 4260 and 6460
same,cell count,[16]; [24],4730 and 4480 and 6000
same,outcome,[11],inactive
same,z-score,[12],-0.685 (inactive)
CCOC(=O)[C@H](CCc1ccccc1)N[C@H]1CCc2ccccc2N(CC(=O)O)C1=O,outcome,[5],inactive
same,AC50,[6],20900 nM (active)
same,AC50,[15],16600 nM (active)
same,outcome,[14],inactive
same,outcome,[7],inactive
same,outcome,[9],inactive
same,outcome,[10],inactive
same,fold change,[16]; [21],0.89 (inactive) and 0.936 (inactive)
same,fold change,[16]; [22],2.29 and 1.38
same,cell count,[16]; [23],9000 and 10300
same,cell count,[16]; [24],10100 and 11000
same,z-score,[12],0.145 (inactive)
CC[C@H](C)C(=O)O[C@H]1C[C@@H](C)C=C2C=C[C@H](C)[C@H](CC[C@@H]3C[C@@H](O)CC(=O)O3)[C@H]21,survival,[13],2.08 (inactive)
same,outcome,[6],inactive
same,outcome,[7],inactive
same,outcome,[8],inactive
same,outcome,[10],inactive
same,z-score,[12],-0.3 (inactive) and -0.62 (inactive) and -0.095 (inactive)
Nc1nc2c(ncn2COCCO)c(=O)[nH]1,inclusion score,[1],2
same,period change,[2],-0.035 h (inactive)
same,survival,[13],18.2 (inactive)
same,inhibition,[3],-2% (inactive)
same,fluorescence ratio (interference),[4],1 (inactive)
same,outcome,[5],inactive
same,outcome,[6],inactive
same,outcome,[15],inactive
same,outcome,[7],inactive
same,outcome,[9],inactive
same,outcome,[10],inactive
same,outcome,[11],inactive
same,inhibition,[17]; at 0.5 µM,-28.5% (inactive) and -3.5% (inactive)
same,inhibition,"[17]; measured here: BGB combination, at 0.5 µM",-28% and -11%
same,inhibition,"[17]; measured here: BGB combination, at 5 µM",-21.3% and -10.7%
same,inhibition,"[17]; measured here: cisplatin combination, at 0.5 µM",-47.5% and -0.282%
same,inhibition,"[17]; measured here: cisplatin combination, at 5 µM",-36.3% and -17.4%
same,inhibition,[18]; at 0.5 µM,-21.3% (inactive) and -1.95% (inactive)
same,inhibition,"[18]; cisplatin combination, at 0.5 µM",-12.5% and -17.2%
same,inhibition,"[18]; cisplatin combination, at 5 µM",-6.79% and -8.03%
same,inhibition,"[18]; measured here: BGB IC40 combination 0.05 uM, at 0.05 µM",-1.08% and -21.3%
same,inhibition,"[18]; single agent, at 5 µM",-0.642% and -9.5%
same,inhibition,[19]; at 0.5 µM,-24.6% (inactive) and -1.99% (inactive)
same,inhibition,"[19]; cisplatin combo, at 5 µM",-16.8% and -20.6%
same,inhibition,"[19]; measured here: BGB IC40 combination, at 0.05 µM",-28.4% and 4.2%
same,inhibition,"[19]; measured here: combination with cisplatin, at 0.5 µM",-35.4% and 12.7%
same,inhibition,"[19]; single agent, at 5 µM",-21.5% and -6.99%
same,inhibition,[20]; at 0.5 µM,-37.7% (inactive) and -21.2% (inactive)
same,inhibition,"[20]; measured here: with BGB IC20 combination, at 0.5 µM",-17.4% and -24.8%
same,inhibition,"[20]; measured here: with cisplatin IC20 combination, at 0.5 µM",-51.3% and -21.4%
same,inhibition,"[20]; single agent, at 0.05 µM",-59.2% and 3.53%
same,inhibition,"[20]; single agent, at 5 µM",-38.1% and -22.9%
CC[C@H]1CN2CCc3cc(OC)c(OC)cc3[C@@H]2C[C@@H]1C[C@H]1NCCc2cc(OC)c(OC)cc21,period change,[2],0 h (inactive)
same,inhibition,[3],2% (inactive)
same,fluorescence ratio (interference),[4],1 (inactive)
same,AC50,[5],263 nM (active)
same,AC50,[15],1320 nM (active)
same,AC50,[14],166 nM (active)
same,AC50,[7],417 nM (active)
same,AC50,[8],20900 nM (active)
same,AC50,[9],833 nM (active)
same,IC50,[10],742 nM (active)
same,fold change,[16]; [21],1.04 (inactive) and 0.853 (inactive)
same,fold change,[16]; [22],1.32 and 1.38
same,cell count,[16]; [23],1340 and 1650
same,cell count,[16]; [24],1300 and 1930
same,outcome,[11],inactive
same,z-score,[12],-0.955 (inactive)
CCC1(c2ccccc2)C(=O)NCNC1=O,inclusion score,[1],2
same,period change,[2],-0.19 h (inactive)
same,survival,[13],5.92 (inactive)
same,inhibition,[3],1% (inactive)
same,fluorescence ratio (interference),[4],1 (inactive)
same,outcome,[5],inactive
same,AC50,[15],8330 nM (active)
same,outcome,[14],inactive
same,outcome,[7],inactive
same,outcome,[8],inactive
same,outcome,[9],inactive
same,outcome,[10],inactive
same,outcome,[11],inactive
same,z-score,[12],1.15 (inactive) and 0.365 (inactive) and 1.9 (inactive)
CC(C)NCC(O)c1ccc(O)c(O)c1 (configuration not stated),inclusion score,[1],2
same,period change,[2],-0.07 hour (inactive) and 0.21 hour (inactive)
same,survival,[13],4.58 (inactive) and 3.08 (inactive)
same,inhibition,[3],-3% (inactive)
same,fluorescence ratio (interference),[4],1 (inactive)
same,outcome,[5],inactive
same,AC50,[15],1480 nM (active)
same,outcome,[14],inactive
same,outcome,[7],inactive
same,outcome,[8],inactive
same,outcome,[9],inactive
same,outcome,[10],inactive
same,outcome,[11],inactive
CCC(C)(C)C(=O)O[C@H]1C[C@@H](C)C=C2C=C[C@H](C)[C@H](CC[C@@H]3C[C@@H](O)CC(=O)O3)[C@H]21,survival,[13],1.17 (inactive)
same,outcome,[6],inactive
same,outcome,[10],inactive
same,z-score,[12],-1.4 (inactive) and -0.73 (inactive) and -0.85 (inactive)
CCN(CC)CCCC(C)Nc1ccnc2cc(Cl)ccc12 (configuration not stated),inclusion score,[1],2
same,period change,[2],0.02 h (inactive)
same,survival,[13],6.67 (inactive)
same,inhibition,[3],-3% (inactive)
same,fluorescence ratio (interference),[4],1 (inactive)
same,AC50,[6],8.33 nM (active)
same,outcome,[14],inactive
same,outcome,[7],inactive
same,outcome,[9],inactive
same,outcome,[10],inactive
same,outcome,[11],inactive
same,z-score,[12],-1.02 (inactive) and -1.18 (inactive)
CN1C(C(=O)Nc2ccccn2)=C(O)c2ccccc2S1(=O)=O,inclusion score,[1],2
same,period change,[2],-0.07 h (inactive)
same,survival,[13],20 (inactive)
same,inhibition,[3],-1% (inactive)
same,fluorescence ratio (interference),[4],1 (inactive)
same,outcome,[5],inactive
same,outcome,[6],inactive
same,outcome,[15],inactive
same,outcome,[14],inactive
same,outcome,[7],inactive
same,outcome,[8],inactive
same,outcome,[9],inactive
same,outcome,[10],inactive
same,outcome,[11],inactive
Oc1ccc(/C=C/c2cc(O)cc(O)c2)cc1,period change,[2],-0.215 h (inactive)
same,survival,[13],13.8 (inactive)
same,inhibition,[3],-3% (inactive)
same,fluorescence ratio (interference),[4],1 (inactive)
same,outcome,[15],inactive
same,outcome,[14],inactive
same,outcome,[8],inactive
same,outcome,[9],inactive
same,outcome,[11],inactive
same,z-score,[12],2.52 (active) and 1.26 (inactive)
